# Measurements from paper PMC7862700, “An all-to-all approach to the identification of sequence-specific readers for epigenetic DNA modifications on cytosine”.
# Key:
# Experiment in all cases: DAPPL (digital affinity profiling via proximity ligation, sequencing); 10 mM Tris-HCl pH 7.5, 50 mM NaCl, 1 mM DTT, 4% glycerol, room temperature, 30 min; GST-TFs on glutathione beads, 16-mer random dsDNA library, 0.1% formaldehyde crosslink after washing; high values mean tight binding
# Conditions in all cases: protein: recombinant; tags: N-terminal GST; dsDNA, one strand shown
# FLI1 = biological target: T1, FLI1 (Homo sapiens, UniProt Q01543 1-452)
# T1 sequence: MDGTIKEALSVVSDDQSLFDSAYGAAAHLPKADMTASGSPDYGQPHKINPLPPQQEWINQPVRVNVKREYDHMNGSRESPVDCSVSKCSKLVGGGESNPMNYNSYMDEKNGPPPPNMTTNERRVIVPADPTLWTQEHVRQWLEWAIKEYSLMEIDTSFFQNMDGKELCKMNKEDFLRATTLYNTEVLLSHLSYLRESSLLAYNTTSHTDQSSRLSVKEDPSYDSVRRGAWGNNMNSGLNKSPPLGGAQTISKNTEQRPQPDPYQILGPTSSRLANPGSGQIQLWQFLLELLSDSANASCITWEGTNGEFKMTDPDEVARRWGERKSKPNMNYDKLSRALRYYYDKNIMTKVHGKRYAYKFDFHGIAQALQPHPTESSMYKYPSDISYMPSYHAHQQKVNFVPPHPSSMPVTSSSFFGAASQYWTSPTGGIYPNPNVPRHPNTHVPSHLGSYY
# Method in brief: (§1)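 After expression in yeast as GST fusions, human transcription factors were bound to glutathione beads, DNA-barcoded and mixed with a tag-only sample. The pools were incubated with 200 nmole of a 16-mer random double-stranded DNA library in Tris/NaCl/DTT/glycerol buffer (30 min, room temperature), washed and crosslinked with 0.1% formaldehyde. Proximity ligation with BsaI/T4 ligase ran for 1 h at 37 °C, before PCR amplification and sequencing on an Illumina NextSeq500. Binding signal is a hexamer's read frequency for a factor divided by its frequency for the tag-only sample.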
# ELK1 = biological target: T2, ELK1 (Homo sapiens, UniProt P19419 1-428)
# T2 sequence: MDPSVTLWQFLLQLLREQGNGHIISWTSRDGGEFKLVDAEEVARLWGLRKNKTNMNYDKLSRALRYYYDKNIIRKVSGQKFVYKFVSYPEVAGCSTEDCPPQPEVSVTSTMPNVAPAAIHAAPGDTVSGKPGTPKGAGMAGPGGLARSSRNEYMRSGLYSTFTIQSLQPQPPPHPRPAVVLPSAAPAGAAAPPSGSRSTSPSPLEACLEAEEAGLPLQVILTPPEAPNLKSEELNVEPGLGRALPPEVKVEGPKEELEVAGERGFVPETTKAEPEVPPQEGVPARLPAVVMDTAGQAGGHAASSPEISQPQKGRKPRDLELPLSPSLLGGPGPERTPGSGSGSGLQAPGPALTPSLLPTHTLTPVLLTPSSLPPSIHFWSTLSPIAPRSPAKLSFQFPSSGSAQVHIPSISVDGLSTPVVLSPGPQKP
# Method in brief: as §1
# GABPA = biological target: T3, GABPA (Homo sapiens, UniProt Q06546 1-454)
# T3 sequence: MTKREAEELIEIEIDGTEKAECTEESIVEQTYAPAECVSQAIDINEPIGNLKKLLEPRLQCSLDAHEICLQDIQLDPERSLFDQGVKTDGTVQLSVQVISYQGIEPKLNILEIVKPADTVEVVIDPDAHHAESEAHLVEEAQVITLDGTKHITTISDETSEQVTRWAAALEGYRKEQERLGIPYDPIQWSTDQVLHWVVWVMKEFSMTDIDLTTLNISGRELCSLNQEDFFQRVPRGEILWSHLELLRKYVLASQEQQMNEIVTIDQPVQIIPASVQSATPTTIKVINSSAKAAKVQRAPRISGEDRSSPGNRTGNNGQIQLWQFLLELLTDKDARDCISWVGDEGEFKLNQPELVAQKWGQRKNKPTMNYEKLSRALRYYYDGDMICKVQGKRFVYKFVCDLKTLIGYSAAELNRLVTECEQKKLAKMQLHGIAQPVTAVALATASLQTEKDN
# Method in brief: as §1
# ERG = biological target: T4, ERG (Homo sapiens, UniProt P11308 1-479)
# T4 sequence: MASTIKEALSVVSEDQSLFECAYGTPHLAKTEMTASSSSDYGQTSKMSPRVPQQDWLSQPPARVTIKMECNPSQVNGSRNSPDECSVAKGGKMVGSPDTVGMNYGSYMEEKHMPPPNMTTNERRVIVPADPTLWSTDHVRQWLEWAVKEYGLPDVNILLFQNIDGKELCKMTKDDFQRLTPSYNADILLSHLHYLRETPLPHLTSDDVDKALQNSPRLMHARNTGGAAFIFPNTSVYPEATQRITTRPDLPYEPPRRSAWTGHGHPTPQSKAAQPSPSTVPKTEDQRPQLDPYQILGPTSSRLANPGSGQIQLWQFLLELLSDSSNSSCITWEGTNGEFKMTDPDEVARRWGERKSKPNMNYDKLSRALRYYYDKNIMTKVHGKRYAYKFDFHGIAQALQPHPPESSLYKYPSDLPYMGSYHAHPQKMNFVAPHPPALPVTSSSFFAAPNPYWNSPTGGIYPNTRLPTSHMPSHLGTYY
# Method in brief: as §1
# ELF1 = ELF1 (Homo sapiens, UniProt P32519 1-619)
# Sequence of ELF1 (P32519 whole entry): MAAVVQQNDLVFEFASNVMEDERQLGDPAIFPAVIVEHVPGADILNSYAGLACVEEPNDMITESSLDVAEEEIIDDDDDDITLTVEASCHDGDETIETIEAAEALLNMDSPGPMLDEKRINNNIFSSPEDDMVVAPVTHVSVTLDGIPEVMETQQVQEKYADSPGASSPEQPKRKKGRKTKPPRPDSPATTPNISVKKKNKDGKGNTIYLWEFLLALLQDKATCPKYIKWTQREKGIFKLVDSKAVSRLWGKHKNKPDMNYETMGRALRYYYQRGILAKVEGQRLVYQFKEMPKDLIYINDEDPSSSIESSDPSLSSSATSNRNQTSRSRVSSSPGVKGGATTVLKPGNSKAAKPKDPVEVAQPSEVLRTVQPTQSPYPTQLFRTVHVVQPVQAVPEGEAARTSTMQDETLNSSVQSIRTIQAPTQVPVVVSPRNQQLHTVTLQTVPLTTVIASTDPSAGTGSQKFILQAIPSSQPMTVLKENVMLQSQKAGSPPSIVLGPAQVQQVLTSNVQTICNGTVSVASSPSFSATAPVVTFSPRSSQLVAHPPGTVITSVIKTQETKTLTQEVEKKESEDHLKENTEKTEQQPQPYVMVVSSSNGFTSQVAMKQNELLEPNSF
# Method in brief: as §1
# EHF = biological target: T5, EHF (Homo sapiens, UniProt Q9NZC4 1-300)
# T5 sequence: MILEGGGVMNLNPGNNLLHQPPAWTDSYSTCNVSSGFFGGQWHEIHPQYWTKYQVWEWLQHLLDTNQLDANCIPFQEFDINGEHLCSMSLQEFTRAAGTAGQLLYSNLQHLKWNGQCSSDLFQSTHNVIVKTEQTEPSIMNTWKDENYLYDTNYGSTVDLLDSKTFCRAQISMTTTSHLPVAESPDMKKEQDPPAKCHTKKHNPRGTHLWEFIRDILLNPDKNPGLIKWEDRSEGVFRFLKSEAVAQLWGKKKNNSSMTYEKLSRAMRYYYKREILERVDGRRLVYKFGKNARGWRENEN
# Method in brief: as §1
# SPI1 = SPI1 (Homo sapiens, UniProt P17947 1-270)
# Method in brief: as §1
# SPIB = SPIB (Homo sapiens, UniProt Q01892 1-262)
# Sequence of SPIB (Q01892 whole entry): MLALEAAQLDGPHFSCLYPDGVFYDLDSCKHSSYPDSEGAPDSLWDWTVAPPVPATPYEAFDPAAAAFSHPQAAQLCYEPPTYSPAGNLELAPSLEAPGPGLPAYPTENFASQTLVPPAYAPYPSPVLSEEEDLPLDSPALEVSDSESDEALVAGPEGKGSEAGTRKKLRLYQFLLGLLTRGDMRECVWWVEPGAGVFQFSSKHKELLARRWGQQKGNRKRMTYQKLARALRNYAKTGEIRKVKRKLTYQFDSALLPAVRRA
# Method in brief: as §1
# ELK3 = biological target: T6, ELK3 (Homo sapiens, UniProt P41970 1-407)
# T6 sequence: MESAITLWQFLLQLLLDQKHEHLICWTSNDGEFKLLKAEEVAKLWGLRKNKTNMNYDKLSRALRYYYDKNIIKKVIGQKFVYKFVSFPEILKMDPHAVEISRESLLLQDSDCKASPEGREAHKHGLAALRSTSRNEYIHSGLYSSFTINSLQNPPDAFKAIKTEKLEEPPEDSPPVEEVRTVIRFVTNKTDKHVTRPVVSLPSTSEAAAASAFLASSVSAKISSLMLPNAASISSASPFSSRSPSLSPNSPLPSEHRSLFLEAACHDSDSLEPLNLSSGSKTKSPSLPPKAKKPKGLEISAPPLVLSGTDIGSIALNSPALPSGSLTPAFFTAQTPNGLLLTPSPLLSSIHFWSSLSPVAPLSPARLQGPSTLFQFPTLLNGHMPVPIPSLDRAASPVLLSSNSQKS
# Method in brief: as §1
# FEV = biological target: T7, FEV (Homo sapiens, UniProt Q99581 1-238)
# T7 sequence: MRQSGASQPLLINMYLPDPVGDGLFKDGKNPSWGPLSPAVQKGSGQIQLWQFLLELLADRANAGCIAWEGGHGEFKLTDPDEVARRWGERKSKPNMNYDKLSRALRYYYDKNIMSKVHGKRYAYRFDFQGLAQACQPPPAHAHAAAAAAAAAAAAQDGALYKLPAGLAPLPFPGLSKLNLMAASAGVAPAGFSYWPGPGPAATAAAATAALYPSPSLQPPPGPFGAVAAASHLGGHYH
# Method in brief: as §1
# ETV5 = ETV5 (Homo sapiens, UniProt P41161 1-510)
# Sequence of ETV5 (P41161 whole entry): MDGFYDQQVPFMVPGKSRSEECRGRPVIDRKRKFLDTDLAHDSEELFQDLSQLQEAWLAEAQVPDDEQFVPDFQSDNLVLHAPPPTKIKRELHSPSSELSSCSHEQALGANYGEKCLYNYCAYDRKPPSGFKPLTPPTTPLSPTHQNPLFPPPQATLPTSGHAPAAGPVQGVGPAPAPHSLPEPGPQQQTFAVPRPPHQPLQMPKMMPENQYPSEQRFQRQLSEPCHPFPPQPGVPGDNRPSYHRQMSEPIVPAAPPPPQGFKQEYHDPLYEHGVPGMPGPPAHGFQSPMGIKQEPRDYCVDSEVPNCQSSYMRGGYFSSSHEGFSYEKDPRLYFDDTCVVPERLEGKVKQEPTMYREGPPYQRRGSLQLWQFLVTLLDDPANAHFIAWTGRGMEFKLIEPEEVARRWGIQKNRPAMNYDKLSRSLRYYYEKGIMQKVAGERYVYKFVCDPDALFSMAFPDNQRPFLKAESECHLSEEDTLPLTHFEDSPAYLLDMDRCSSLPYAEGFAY
# Method in brief: as §1
# SPIC = biological target: T8, SPIC (Homo sapiens, UniProt Q8N5J4 1-248)
# T8 sequence: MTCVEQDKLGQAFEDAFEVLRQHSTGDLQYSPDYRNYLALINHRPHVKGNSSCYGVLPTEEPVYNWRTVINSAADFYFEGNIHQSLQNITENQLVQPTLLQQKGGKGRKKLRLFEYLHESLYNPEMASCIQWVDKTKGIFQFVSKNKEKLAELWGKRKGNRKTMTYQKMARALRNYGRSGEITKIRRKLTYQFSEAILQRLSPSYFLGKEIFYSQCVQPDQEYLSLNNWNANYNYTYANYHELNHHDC
# Method in brief: as §1
# ELF4 = ELF4 (Homo sapiens, UniProt Q99607 1-663)
# Sequence of ELF4 (Q99607 whole entry): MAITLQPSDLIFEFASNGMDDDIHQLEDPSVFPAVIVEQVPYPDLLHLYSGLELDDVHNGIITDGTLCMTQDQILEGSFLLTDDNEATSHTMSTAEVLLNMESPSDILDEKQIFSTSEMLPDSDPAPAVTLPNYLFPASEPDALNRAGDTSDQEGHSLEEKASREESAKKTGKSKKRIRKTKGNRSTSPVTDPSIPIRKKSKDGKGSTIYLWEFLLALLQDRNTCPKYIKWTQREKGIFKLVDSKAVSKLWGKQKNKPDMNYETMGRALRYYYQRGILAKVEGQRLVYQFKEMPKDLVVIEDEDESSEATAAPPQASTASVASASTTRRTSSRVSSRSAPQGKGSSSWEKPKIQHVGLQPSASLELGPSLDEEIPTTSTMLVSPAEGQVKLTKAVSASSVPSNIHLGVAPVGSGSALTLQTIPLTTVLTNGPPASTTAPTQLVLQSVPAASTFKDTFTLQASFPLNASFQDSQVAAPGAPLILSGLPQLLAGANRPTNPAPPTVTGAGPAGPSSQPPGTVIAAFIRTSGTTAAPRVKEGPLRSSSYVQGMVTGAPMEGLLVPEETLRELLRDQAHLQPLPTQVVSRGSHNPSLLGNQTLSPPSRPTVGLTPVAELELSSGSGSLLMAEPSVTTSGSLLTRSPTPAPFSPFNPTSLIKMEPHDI
# Method in brief: as §1
# ERF = biological target: T9, ERF (Homo sapiens, UniProt P50548 1-548)
# T9 sequence: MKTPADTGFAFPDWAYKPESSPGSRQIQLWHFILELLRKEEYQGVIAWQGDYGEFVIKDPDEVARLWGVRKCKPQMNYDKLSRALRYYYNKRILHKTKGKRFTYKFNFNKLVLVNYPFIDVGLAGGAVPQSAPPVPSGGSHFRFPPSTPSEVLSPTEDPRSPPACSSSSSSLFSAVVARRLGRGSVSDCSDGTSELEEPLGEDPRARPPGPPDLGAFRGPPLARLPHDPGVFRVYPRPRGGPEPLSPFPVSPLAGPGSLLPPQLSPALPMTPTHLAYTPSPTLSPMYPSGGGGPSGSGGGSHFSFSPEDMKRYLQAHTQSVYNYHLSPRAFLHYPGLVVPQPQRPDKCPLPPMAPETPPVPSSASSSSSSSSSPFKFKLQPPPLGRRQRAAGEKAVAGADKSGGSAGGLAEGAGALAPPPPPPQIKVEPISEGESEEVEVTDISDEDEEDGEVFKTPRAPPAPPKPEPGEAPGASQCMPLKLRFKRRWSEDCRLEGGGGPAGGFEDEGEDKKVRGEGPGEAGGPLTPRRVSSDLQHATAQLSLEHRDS
# Method in brief: as §1
# ETV3L = biological target: T10, ETV3L (Homo sapiens, UniProt Q6ZN32 1-361)
# T10 sequence: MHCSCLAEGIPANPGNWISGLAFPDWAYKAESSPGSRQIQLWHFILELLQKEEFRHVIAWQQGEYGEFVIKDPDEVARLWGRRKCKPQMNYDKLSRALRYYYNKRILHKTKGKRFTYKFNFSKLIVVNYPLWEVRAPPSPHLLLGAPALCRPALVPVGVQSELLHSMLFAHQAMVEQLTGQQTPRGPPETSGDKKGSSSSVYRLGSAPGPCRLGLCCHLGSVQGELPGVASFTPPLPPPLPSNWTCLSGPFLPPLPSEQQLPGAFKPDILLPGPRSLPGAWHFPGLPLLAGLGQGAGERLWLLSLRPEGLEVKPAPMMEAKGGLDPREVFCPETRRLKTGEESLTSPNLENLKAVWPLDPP
# Method in brief: as §1
# ETS2 = biological target: T11, ETS2 (Homo sapiens, UniProt P15036 1-469)
# T11 sequence: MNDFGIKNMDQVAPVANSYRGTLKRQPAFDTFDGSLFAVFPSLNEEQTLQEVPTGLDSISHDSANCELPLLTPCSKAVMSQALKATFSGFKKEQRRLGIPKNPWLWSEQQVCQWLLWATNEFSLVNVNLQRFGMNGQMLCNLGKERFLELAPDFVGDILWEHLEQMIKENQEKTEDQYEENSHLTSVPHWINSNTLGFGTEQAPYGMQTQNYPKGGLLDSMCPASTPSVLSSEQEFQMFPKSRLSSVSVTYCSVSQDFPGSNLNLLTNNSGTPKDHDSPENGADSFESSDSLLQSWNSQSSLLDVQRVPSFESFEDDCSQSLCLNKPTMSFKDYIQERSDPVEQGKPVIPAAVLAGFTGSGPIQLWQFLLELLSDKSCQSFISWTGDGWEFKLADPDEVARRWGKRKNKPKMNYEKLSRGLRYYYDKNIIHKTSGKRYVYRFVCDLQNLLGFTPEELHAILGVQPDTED
# Method in brief: as §1
# SPDEF = biological target: T12, SPDEF (Homo sapiens, UniProt O95238 1-335)
# T12 sequence: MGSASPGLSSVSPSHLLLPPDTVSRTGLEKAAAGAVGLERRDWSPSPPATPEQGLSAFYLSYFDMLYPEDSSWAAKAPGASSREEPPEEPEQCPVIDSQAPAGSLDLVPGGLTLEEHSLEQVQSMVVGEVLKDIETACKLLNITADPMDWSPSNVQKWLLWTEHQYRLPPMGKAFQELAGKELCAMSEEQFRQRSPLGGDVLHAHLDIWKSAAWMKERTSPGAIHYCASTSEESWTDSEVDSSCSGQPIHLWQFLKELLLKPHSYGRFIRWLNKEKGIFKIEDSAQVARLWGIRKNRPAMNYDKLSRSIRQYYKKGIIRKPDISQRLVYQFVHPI
# Method in brief: as §1
# ETV3 = biological target: T13, ETV3 (Homo sapiens, UniProt P41162-2 1-143)
# T13 sequence: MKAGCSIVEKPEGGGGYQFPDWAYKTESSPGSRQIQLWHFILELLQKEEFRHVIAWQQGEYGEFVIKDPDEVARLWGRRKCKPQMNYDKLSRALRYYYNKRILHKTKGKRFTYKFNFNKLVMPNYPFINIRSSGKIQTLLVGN
# Method in brief: as §1
# ETV6 = ETV6 (Homo sapiens, UniProt P41212 1-452)
# Sequence of ETV6 (P41212 whole entry): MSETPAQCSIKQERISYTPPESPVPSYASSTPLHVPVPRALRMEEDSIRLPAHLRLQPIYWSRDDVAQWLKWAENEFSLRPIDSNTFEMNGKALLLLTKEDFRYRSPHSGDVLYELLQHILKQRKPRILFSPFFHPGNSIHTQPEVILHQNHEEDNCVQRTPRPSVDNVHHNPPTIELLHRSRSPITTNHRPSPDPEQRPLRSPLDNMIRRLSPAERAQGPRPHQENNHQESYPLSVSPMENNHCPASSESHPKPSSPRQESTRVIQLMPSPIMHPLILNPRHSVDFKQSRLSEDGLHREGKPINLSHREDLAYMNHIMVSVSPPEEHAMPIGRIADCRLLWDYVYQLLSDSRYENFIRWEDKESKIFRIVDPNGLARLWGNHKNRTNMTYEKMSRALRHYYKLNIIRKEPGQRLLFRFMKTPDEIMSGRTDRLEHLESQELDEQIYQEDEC
# Method in brief: as §1
sequence,measurement,setting,value
TGCCAA,binding signal,FLI1,"1.07 fold enrichment (6-mer frequency, TF over GST control)"
same,binding signal,ELK1,"1.11 fold enrichment (6-mer frequency, TF over GST control)"
same,binding signal,GABPA,"1.06 fold enrichment (6-mer frequency, TF over GST control)"
same,binding signal,ERG,"1.06 fold enrichment (6-mer frequency, TF over GST control)"
same,binding signal,ELF1,"1.18 fold enrichment (6-mer frequency, TF over GST control)"
same,binding signal,EHF,"1.09 fold enrichment (6-mer frequency, TF over GST control)"
same,binding signal,SPI1,"1.12 fold enrichment (6-mer frequency, TF over GST control)"
same,binding signal,SPIB,"1.11 fold enrichment (6-mer frequency, TF over GST control)"
same,binding signal,ELK3,"1.05 fold enrichment (6-mer frequency, TF over GST control)"
same,binding signal,FEV,"1.12 fold enrichment (6-mer frequency, TF over GST control)"
same,binding signal,ETV5,"1.08 fold enrichment (6-mer frequency, TF over GST control)"
same,binding signal,SPIC,"1.08 fold enrichment (6-mer frequency, TF over GST control)"
same,binding signal,ELF4,"1.12 fold enrichment (6-mer frequency, TF over GST control)"
same,binding signal,ERF,"1.15 fold enrichment (6-mer frequency, TF over GST control)"
same,binding signal,ETV3L,"1.21 fold enrichment (6-mer frequency, TF over GST control)"
same,binding signal,ETS2,"1.12 fold enrichment (6-mer frequency, TF over GST control)"
same,binding signal,SPDEF,"1.08 fold enrichment (6-mer frequency, TF over GST control)"
same,binding signal,ETV3,"1.13 fold enrichment (6-mer frequency, TF over GST control)"
same,binding signal,ETV6,"1.08 fold enrichment (6-mer frequency, TF over GST control)"
